Results on 81 molecules are retold here after PubChem BioAssay AID1259354 (Paczesny and Yang Labs, IUPUI and University of Michigan, 2018).

Usually inhibition stands for the share of the control response that was lost under treatment.

Each structure is given as a SMILES string. Values joined by “and” are separate entries in the source; they are usually repeats but may differ in a detail not shown here. Equal entries are not always repeated. The whole screen tested about 78,000 compounds, of which about 1,800 (2.3%) were called active. Another 27% or so got no clear call; they are omitted. Rule as the data show it: active = inhibition above about 30%; inconclusive = mostly about 10% to 28%; inactive = weaker than that. Shown is part of a subset that was picked to be rich in actives.

The target in the experiment is Interleukin-1 receptor-like 1 (Homo sapiens) (UniProt Q01638). In words: inhibitors of human ST2 (IL1RL1) binding to IL-33, primary screen, biochemical, AlphaLISA (AID 1259354). The settings on record: AlphaLISA ST2-Fc/biotin-IL-33 interaction, 1 h; at 17 µM, active compounds read high.
Interleukin-1 receptor-like 1 (Homo sapiens), sequence (Q01638 whole entry, looked up): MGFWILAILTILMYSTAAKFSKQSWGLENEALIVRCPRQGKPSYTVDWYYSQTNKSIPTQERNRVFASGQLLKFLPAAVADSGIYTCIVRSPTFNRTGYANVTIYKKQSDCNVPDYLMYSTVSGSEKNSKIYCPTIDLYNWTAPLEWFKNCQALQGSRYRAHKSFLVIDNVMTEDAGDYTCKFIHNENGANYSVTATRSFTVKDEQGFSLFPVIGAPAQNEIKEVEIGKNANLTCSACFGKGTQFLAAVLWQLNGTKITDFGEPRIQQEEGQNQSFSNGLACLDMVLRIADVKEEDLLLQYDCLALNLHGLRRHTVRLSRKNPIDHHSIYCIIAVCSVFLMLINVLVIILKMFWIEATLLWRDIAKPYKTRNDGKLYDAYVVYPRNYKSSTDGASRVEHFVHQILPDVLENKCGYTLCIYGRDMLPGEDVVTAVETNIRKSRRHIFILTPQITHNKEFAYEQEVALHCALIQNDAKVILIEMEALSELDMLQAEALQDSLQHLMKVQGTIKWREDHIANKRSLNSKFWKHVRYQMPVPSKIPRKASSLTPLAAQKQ
As to `C[C@@H](NC(=O)C1=C[C@@H](NC(=O)CS(=O)(=O)c2ccccc2)[C@@H](O)[C@H](O)C1)C(N)=O`, the inhibition entry is “inactive”.

Consider `CCCCN(CC)S(=O)(=O)c1ccc2[nH]c(=O)cc(C(=O)NC3CCCCC3C)c2c1` (stereo unspecified), for which the inhibition entry was “inactive”.

As for `O=C1CC(c2ccccc2)=NN1c1ccc([N+](=O)[O-])cc1`, the inhibition is 43% (active).

As to `Cc1nonc1C1CCCN1Cc1cnc(S(=O)(=O)C(C)C)n1Cc1ccccc1F` (stereo unspecified), the inhibition entry is “inactive”.

In the case of `Cc1ccc(C(=O)N2N=C(c3ccccc3)CC2c2ccccc2)cc1` (stereo unspecified), the inhibition entry was “inactive”.

On to `N#Cc1c(SCC(=O)Nc2ccccn2)nsc1SCC(=O)Nc1ccccn1`, for which the inhibition result was “inactive”.

Turning to `O=C1CC(N2CCc3ccccc3C2)C(=O)N1c1ccc([N+](=O)[O-])cc1` (stereo unspecified), the inhibition entry is “inactive”.

On to `COc1ccc(C(=O)NC(Nc2ccccc2Cl)C(Cl)(Cl)Cl)cc1` (stereo unspecified), for which the inhibition result was “inactive”.

Take `CC(C)c1ccc(Nc2c(-c3cccs3)nc3cnccn23)cc1`: the inhibition result is “inactive”.

Regarding `CCOc1ccc2[nH]c(C(=O)O)c(CCN)c2c1`, the inhibition result was “inactive”.

As to `O=C(Cn1c2ccccc2c(=O)c2ccccc21)Nc1ccccc1Cl`, the inhibition result is “inactive”.

For the molecule `O=C(c1ccco1)N1CCN(c2ccc([N+](=O)[O-])cc2)CC1`, the inhibition result was “inactive”.

As for `O=C(O)c1cc(Br)ccc1N=Cc1nc(-c2ccccc2)oc1O`, the inhibition entry was “inactive”.

Regarding `O=[N+]([O-])c1cccc(-c2noc([C@@H]3C[C@@H](O)CN3Cc3ccc(C(F)(F)F)cc3)n2)c1`, the inhibition entry was “inactive”.

Take `CC(C)CN(CC(C)C)S(=O)(=O)c1ccc(C(=O)Nc2sc3c(c2C#N)CCC3)cc1`: the inhibition result is “inactive”.

As for `N#CC1=C(N)OC2=C(C(=O)CC(c3ccccc3)C2)C1c1cccs1` (stereo unspecified), the inhibition entry is “inactive”.

In the case of `O=C(Nc1cccc([N+](=O)[O-])c1)c1cccc(Cl)c1Cl`, the inhibition entry is “inactive”.

As for `CCOC(=O)CSC1=C(C#N)C(c2ccccc2)CC(=O)N1` (stereo unspecified), the inhibition result was “inactive”.

In the case of `CCc1ccc(CNC(=O)c2cc3cc4ccc(OC)cc4nc3o2)cc1`, the inhibition result is “inactive”.

On to `N#Cc1c(-n2ncnc2-c2ccc3c(c2)OCO3)sc2c1CCCC2`, for which the inhibition was 47% (active).

`Cc1nn(C(=O)c2cccs2)c(C)c1Sc1ccccc1`: the inhibition result was “inactive”.

As for `O=C(c1cscn1)N1CCCC(CCc2ccccc2C(F)(F)F)C1` (stereo unspecified), the inhibition result was “inactive”.

For `CC1CC(C)CN(C2CC(=O)N(c3ccc(Br)cc3Br)C2=O)C1` (stereo unspecified), the inhibition result is “inactive”.

For `Cc1cc(C)c2c(CC(=O)NCc3cccnc3N3CCOCC3)coc2c1`, the inhibition result was “inactive”.

Turning to `CSc1ccccc1NC(=O)c1cc(-c2ccc(Br)cc2)on1`, the inhibition entry is “inactive”.

For the molecule `O=C(Nc1ccc([N+](=O)[O-])cc1Br)c1cncc(Br)c1`, the inhibition is 47% (active).

`N#CC(c1ccco1)N1CCN(C(C#N)c2ccco2)CC1` (stereo unspecified): the inhibition result is “inactive”.

Consider `COc1ccc(S(=O)(=O)ON=C2C=CC(=O)C=C2)cc1`, for which the inhibition was 32% (active).

Turning to `COc1ccc(N2CN=c3s/c(=C\c4ccccn4)c(=O)n3C2)cc1`, the inhibition is 32% (active).

As for `COc1ccc(-c2nc3cc(N=Cc4cccc(OC)c4O)ccc3o2)cc1`, the inhibition was 43% (active).

As to `Cc1csc(SCC(=O)N2CCC(c3cc(C(C)C)n[nH]3)CC2)n1`, the inhibition result was “inactive”.

For the molecule `CCOCCCNC(=O)c1oc2ccc(S(=O)(=O)N3CCC(C)CC3)cc2c1C`, the inhibition entry was “inactive”.

On to `Cc1ccc(NC(=O)CNCC(C)c2ccccc2)c(C)c1` (stereo unspecified), for which the inhibition entry is “inactive”.

With `O=C(CSC1=Nc2ccccc2C2=NC(Cc3ccccc3)C(=O)N12)NC1CCCCC1` (stereo unspecified), the inhibition result was “inactive”.

Turning to `CC(C)c1ccc(CNCCCN(C)C)cc1`, the inhibition result is “inactive”.

As to `CN1CCN(CCCNC(=O)COc2ccc3c(c2)C(=O)CC(C)(C)O3)CC1`, the inhibition result is “inactive”.

Turning to `O=C(NC1CCCCC1)N1CCC(n2cc(-c3ccccn3)nn2)CC1`, the inhibition entry is “inactive”.

For the molecule `O=c1oc2ccccc2c(O)c1C=Nc1ccc(I)cc1`, the inhibition result was “inactive”.

With `COC(=O)c1cccc(-c2nccn2CCc2cccc(F)c2)n1`, the inhibition entry is “inactive”.

Turning to `C/C(=C/c1nsc(Nc2ccc(Cl)cc2)n1)NC1CC(C)(C)NC(C)(C)C1`, the inhibition result is “inactive”.

Regarding `CCCc1n[nH]c(=O)n1-c1ccccc1Cl`, the inhibition entry was “inactive”.

Take `COc1ccc2cc(-c3ccccc3NC(=O)CN)ccc2c1`: the inhibition entry is “inactive”.

`COc1ccccc1C(=O)N/C(=C\c1ccc2c(c1)OCO2)C(N)=O`: the inhibition entry was “inactive”.

For `COc1cc(OC)cc(C(=O)Nc2cc(N3CCCS3(=O)=O)ccc2OC)c1`, the inhibition result is “inactive”.

On to `COc1ccc(OC)c(S(=O)(=O)NCCC(C)C)c1`, for which the inhibition result was “inactive”.

`COCCn1ccnc1-c1[nH]cnc1-c1ccccc1`: the inhibition result is “inactive”.

As to `CCC1=Nc2cc(C(=O)NCCN(CC)CC)ccc2Sc2ccc(C)cc21`, the inhibition entry is “inactive”.

As for `Cc1cc(/C=C2/C(=O)NC(=O)N(C)C2=O)c(C)n1-c1ccc(Cl)c(Cl)c1`, the inhibition is 34% (active).

For the molecule `O=C(CSCc1ccccc1)Nc1c(-c2ccc(F)cc2)nc2ccccn12`, the inhibition result is “inactive”.

As to `COc1ccc(S(=O)(=O)NC(c2ccccc2)c2ccccc2)cc1`, the inhibition entry is “inactive”.

In the case of `O=C(Nc1ccccc1)/C(=C/c1ccc2c(c1)OCO2)NC(=O)c1ccc(Br)o1`, the inhibition result was “inactive”.

As for `COc1ccc(-c2csc(=Nc3ccccc3)n2C)cc1`, the inhibition was 59% (active) and 52% (active).

Take `O=C1NN=C(c2ccccc2)/C1=C/c1ccc(-c2ccc(Cl)cc2)o1`: the inhibition was 49% (active).

Regarding `COc1ccc(/C=C2\C(=O)N(c3ccc(Cl)c(C(=O)O)c3)N=C2C)cc1Br`, the inhibition is 72% (active).

In the case of `CCn1c(C)csc1=Nc1cccc(C(F)(F)F)c1`, the inhibition result was “inactive”.

For `Cc1ccc(-n2c(SCC(=O)Nc3ccc([N+](=O)[O-])cc3)nc3c(c2=O)SCC3)cc1`, the inhibition was 36% (active).

Regarding `Cc1ccnc(CC(C)N(C)C(=O)c2cc(CC(C)C)no2)c1` (stereo unspecified), the inhibition result was “inactive”.

`CCCOc1ccccc1/C=C1/C(=O)N=C(N)N1C`: the inhibition entry is “inactive”.

Turning to `Fc1cccc(N2N=C(/C=C/c3cccs3)CC2c2cccs2)c1` (stereo unspecified), the inhibition is 32% (active).

As for `CN(C)CCCN1C(=O)C(=O)C(=C(O)c2ccc(F)cc2)C1c1ccncc1` (stereo unspecified), the inhibition entry was “inactive”.

With `FC(F)(F)c1ccnc(NCc2cccnc2-n2ccnc2)c1`, the inhibition entry is “inactive”.

On to `COc1ccc(-c2cnc(N)cn2)cc1C`, for which the inhibition entry is “inactive”.

In the case of `C=CCn1c(=O)c2c(nc3n2CCN3c2ccc(C)cc2)n(C)c1=O`, the inhibition result was “inactive”.

Regarding `CCCc1nc(CN(C)C(=O)c2c(O)cccc2O)no1`, the inhibition result was “inactive”.

For the molecule `COc1ccc(C2NC(=O)N(C)C(C)=C2[N+](=O)[O-])cc1` (stereo unspecified), the inhibition result was “inactive”.

Turning to `Cc1nc(CC(=O)NCCc2csc(-c3cccnc3)n2)cs1`, the inhibition result was “inactive”.

For `O=S(=O)(c1ccccc1)N1CCN(c2cc(-c3ccc(F)cc3)ncn2)CC1`, the inhibition entry is “inactive”.

`Cc1ccc(NC(=O)CNCCOc2ccccc2)c(C)c1`: the inhibition result is “inactive”.

In the case of `COc1cc(/C=C2/C(=O)N(c3ccc(Cl)c(Cl)c3)N=C2C)cc(Br)c1O`, the inhibition is 37% (active).

In the case of `Cc1cc2oc(=O)cc(CN(C)C(C)c3ccon3)c2cc1C` (stereo unspecified), the inhibition entry was “inactive”.

Consider `CS(=O)(=O)n1nnc2ccccc21`, for which the inhibition result was “inactive”.

As for `COCc1cc(CNC(=O)c2csc3c2CCCC3)[nH]n1`, the inhibition entry is “inactive”.

Turning to `O=C(c1cccc(-c2ncc[nH]2)c1)N1Cc2cnn(CCO)c2C1`, the inhibition entry is “inactive”.

`O=[N+]([O-])c1ccc(CN2CCN(Cc3ccccc3)CC2)s1`: the inhibition entry is “inactive”.

With `CN(C)CC1(O)CCCN(C(=O)c2ccc(-n3ccnc3)cc2)CC1` (stereo unspecified), the inhibition result is “inactive”.

For the molecule `COc1ccc(C(=O)Nc2c3c(nn2-c2ccc(F)cc2)CS(=O)C3)c(OC)c1` (stereo unspecified), the inhibition entry was “inactive”.

For the molecule `O=c1/c(=C/c2cccc([N+](=O)[O-])c2)sc2n1CN(c1cccc(C(F)(F)F)c1)CN=2`, the inhibition entry is “inactive”.

`O=[N+]([O-])c1cnc(N2CCN(Cc3ccccc3)CC2)c([N+](=O)[O-])c1`: the inhibition is 30% (active).

Turning to `Cc1cccc(NC(=O)c2ccc([N+](=O)[O-])o2)c1`, the inhibition was 42% (active).

As for `CN1CCCC2(CC1)CCN(C(=O)c1cc3ccccc3n(C)c1=O)CC2`, the inhibition entry was “inactive”.

Take `N#Cc1c(-c2ccccc2)cc(-c2ccccc2)nc1SCC(=O)O`: the inhibition result is “inactive”.
